From PubChem BioAssay
For some assays here: Potency and affinity values are given separately. Active and inactive are the calls of the source. Unless noted, no rule for the calls is given here.

Assays:
[1] = antimalarial activity against Dd2 strain (AID 2302;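 active = growth inhibition above 50% at the single 2 µM test dose, taken to imply half-maximal potency below 2 µM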;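 also: 0% = DMSO untreated growth and 100% = chloroquine plus artemisinin killed control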); conditions: P. falciparum Dd2 in RBCs, LDH growth readout, 72 h; at 2 µM; active compounds read high
[2] = HepG2 cytotoxicity, primary screen, cytotoxicity control for P. falciparum antimalarial project, cell-based, ATP luminescence (AID 2303;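 active = inhibition above 50%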;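 also: 0% = DMSO wells and 100% = digitonin-killed cells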); conditions: HepG2 viability, 24-48 h, at 10 µM, active compounds read high
[3] = target: L-lactate dehydrogenase (Plasmodium falciparum (isolate CDC / Honduras)) (UniProt Q27743); assay: PfLDH activity inhibition – cell lysate, 3D7 strain, counter-screen for P. falciparum growth inhibition project (AID 2304);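 also: 0% = vehicle and 100% = reference inhibitor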; conditions: P. falciparum 3D7 crude extract, LDH APAD/NBT absorbance; at 2 µM; active compounds read high
[4] = inhibition of 3D7 malaria parasite growth – strain 3D7 (AID 2306);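 also: 0% = DMSO wells and 100% = chloroquine plus artemisinin control wells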; conditions: P. falciparum 3D7 erythrocytic growth, LDH absorbance, 72 h; at 2 µM; active compounds read high
[5] = target: Calcium-dependent protein kinase 1 (Plasmodium falciparum (isolate 3D7)) (UniProt P62344); assay: PfCDPK1 kinase inhibitors, biochemical, TCAMS library (AID 1159585; cut-off not given, nearly all actives have IC50 up to about 0.98 µM;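 also: inhibitors leave more ATP so luminescence rises with inhibition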); conditions: recombinant PfCDPK1, Kinase-Glo ATP depletion luminescence
[6] = target: Plasmodium falciparum protein kinase 6 (PK6, PF3D7_1337100) (UniProt Q8IDW1); assay: PfPK6 kinase inhibitors, biochemical, TCAMS library (AID 1159586); conditions: recombinant PfPK6, Kinase-Glo ATP depletion luminescence
[7] = target: Protein kinase 7 (PK7), Plasmodium falciparum 3D7 (PF3D7_0213400) (UniProt Q7YTF7); assay: inhibition of Plasmodium PK7 catalytic activity – biochemical, TCAMS antimalarial set, Kinase-Glo luminescence (AID 1159587); conditions: recombinant PfPK7, Kinase-Glo ATP depletion luminescence
[8] = target: Calcium-dependent protein kinase 4 (Plasmodium falciparum (isolate 3D7)) (UniProt Q8IBS5); assay: PfCDPK4 kinase inhibitors, biochemical, TCAMS library (AID 1159588; cut-off not given, nearly all actives have IC50 up to about 0.91 µM); conditions: recombinant PfCDPK4, Kinase-Glo ATP depletion luminescence
Chain of Calcium-dependent protein kinase 4 (Plasmodium falciparum (isolate 3D7)) (Q8IBS5 whole entry, looked up): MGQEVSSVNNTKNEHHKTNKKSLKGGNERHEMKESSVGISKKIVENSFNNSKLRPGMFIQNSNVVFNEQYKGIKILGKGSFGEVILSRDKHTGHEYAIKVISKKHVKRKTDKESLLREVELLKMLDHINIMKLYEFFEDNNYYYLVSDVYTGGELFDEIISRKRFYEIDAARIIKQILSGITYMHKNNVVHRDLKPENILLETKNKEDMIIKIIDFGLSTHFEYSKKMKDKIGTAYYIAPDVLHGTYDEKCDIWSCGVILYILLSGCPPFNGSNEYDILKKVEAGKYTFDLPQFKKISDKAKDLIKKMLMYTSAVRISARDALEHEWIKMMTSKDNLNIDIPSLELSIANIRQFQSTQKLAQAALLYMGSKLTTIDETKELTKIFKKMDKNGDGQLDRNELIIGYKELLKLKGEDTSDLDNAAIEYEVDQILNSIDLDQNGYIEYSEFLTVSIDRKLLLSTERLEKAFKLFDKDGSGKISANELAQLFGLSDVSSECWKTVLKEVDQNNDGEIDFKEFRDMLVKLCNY

Chain of Calcium-dependent protein kinase 1 (Plasmodium falciparum (isolate 3D7)) (P62344 whole entry, looked up): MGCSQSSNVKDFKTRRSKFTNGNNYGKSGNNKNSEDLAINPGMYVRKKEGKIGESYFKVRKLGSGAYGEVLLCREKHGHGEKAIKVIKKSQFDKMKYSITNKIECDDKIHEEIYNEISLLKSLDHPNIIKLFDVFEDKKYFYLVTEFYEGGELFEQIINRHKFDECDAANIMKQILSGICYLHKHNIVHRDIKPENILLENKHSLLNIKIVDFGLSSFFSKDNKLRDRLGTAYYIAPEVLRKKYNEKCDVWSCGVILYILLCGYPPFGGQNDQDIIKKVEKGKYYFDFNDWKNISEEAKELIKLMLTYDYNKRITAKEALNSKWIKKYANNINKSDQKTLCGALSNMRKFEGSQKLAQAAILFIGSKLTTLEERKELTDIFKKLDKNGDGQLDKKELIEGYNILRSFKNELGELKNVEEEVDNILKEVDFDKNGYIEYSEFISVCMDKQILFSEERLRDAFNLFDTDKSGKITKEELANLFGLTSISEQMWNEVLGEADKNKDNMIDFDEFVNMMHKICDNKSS
Chain of Protein kinase 7 (PK7), Plasmodium falciparum 3D7 (PF3D7_0213400) (Q7YTF7 1-343): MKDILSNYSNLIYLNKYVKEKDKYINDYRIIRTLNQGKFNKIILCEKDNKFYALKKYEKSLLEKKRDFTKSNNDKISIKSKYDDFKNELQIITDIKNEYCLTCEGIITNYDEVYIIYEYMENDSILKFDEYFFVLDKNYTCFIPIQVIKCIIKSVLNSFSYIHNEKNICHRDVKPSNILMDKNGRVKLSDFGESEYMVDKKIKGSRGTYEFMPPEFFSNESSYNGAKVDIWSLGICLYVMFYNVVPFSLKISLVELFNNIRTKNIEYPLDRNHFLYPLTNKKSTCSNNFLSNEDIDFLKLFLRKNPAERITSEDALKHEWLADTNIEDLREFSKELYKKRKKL
Chain of L-lactate dehydrogenase (Plasmodium falciparum (isolate CDC / Honduras)) (Q27743 whole entry, looked up): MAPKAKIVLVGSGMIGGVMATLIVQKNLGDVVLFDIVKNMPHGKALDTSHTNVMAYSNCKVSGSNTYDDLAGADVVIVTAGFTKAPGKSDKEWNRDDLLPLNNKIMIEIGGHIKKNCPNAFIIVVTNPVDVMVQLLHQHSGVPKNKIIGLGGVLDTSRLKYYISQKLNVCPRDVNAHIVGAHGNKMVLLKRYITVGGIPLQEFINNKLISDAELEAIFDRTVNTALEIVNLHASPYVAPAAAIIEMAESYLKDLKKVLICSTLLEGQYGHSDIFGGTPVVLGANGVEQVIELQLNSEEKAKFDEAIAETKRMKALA
Chain of Plasmodium falciparum protein kinase 6 (PK6, PF3D7_1337100) (Q8IDW1 1-305): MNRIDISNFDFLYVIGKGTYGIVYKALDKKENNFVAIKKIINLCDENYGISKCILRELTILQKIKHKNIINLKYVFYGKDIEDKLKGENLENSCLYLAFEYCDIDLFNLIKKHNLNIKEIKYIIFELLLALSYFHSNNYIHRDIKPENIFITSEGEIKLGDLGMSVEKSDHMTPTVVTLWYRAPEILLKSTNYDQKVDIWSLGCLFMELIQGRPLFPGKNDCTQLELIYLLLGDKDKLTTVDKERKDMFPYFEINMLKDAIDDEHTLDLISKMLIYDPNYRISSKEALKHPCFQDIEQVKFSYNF

CC(C)CNCc1cccc(-c2cccc(CN(CCCN3CCN(C)CC3)C(=O)/C=C/c3ccccc3)c2)c1
inactive: inhibition [2] 44% | inhibition [3] 7% | outcome [5] | outcome [6] | outcome [7] | outcome [8]
active: growth inhibition [1] 88% | growth inhibition [4] 90%

CCOC(=O)c1c[nH]c2c(sc3cc(OC)ccc32)c1=O
active: growth inhibition [1] 93% | growth inhibition [4] 96%
inactive: inhibition [2] -6% | inhibition [3] 3% | outcome [5] | outcome [6] | outcome [7] | outcome [8]

COc1ccc2nccc([C@@H](O)CN3CC[C@H](NCc4nc5c(cc4Cl)OCC(=O)N5)[C@H](F)C3)c2c1
active: growth inhibition [4] 84%
inactive: growth inhibition [1] 29% | inhibition [2] 4% | inhibition [3] 4% | outcome [5] | outcome [6] | outcome [7] | outcome [8]

Cc1cc(N)nc2ccc(-c3ccc(CN)cc3)cc12
active: growth inhibition [1] 93% | growth inhibition [4] 100%
inactive: inhibition [2] 4% | inhibition [3] -3% | outcome [5] | outcome [6] | outcome [7] | outcome [8]

Oc1ccc(Cl)c2c1C(c1ccccc1)=NCC2
active: growth inhibition [4] 95%
inactive: growth inhibition [1] 43% | inhibition [2] -9% | inhibition [3] -4% | outcome [5] | outcome [6] | outcome [7] | outcome [8]

O=[N+]([O-])c1cccc(C(Nc2ccccn2)c2ccc3cccnc3c2O)c1 (stereo not given)
inactive: growth inhibition [1] 29% | inhibition [3] 0% | outcome [5] | outcome [6] | outcome [7] | outcome [8]
active: inhibition [2] 53% | growth inhibition [4] 86%

CC(C)CNCc1cccc(-c2ccc(CN(C(=O)NCCc3ccccc3)C3CCN(Cc4ccccc4)CC3)cc2)c1
active: inhibition [2] 99% | growth inhibition [4] 98%
inactive: growth inhibition [1] 47% | inhibition [3] 5% | outcome [5] | outcome [6] | outcome [7] | outcome [8]

CN1CCCC(CN2CCN(Cc3ccc(-c4ccc(-c5nc6ccc(F)cc6[nH]5)cc4)cc3)CC2)C1 (stereo not given)
inactive: inhibition [3] -1% | outcome [5] | outcome [6] | outcome [7] | outcome [8]
active: growth inhibition [1] 98% | inhibition [2] 90% | growth inhibition [4] 100%

O=C(NCc1ccco1)c1ccc(CN2CCN(C(c3ccccc3)c3ccccc3)CC2)cc1
inactive: inhibition [2] 6% | inhibition [3] -1% | outcome [5] | outcome [6] | outcome [7] | outcome [8]
active: growth inhibition [1] 92% | growth inhibition [4] 96%

Cc1c(S(=O)(=O)Nc2ccc3nccc(N4C[C@@H](C)N[C@@H](C)C4)c3c2)sc2ccc(Cl)cc12
inactive: growth inhibition [1] -4% | inhibition [2] -8% | inhibition [3] 5% | outcome [5] | outcome [6] | outcome [7] | outcome [8]
active: growth inhibition [4] 92%

CCOc1ccc(NC(=O)c2cn3nc(-c4ccc(OCC)cc4)cc3nc2C2CCNCC2)cc1
active: growth inhibition [4] 102%
inactive: growth inhibition [1] 39% | inhibition [2] 36% | inhibition [3] -11% | outcome [5] | outcome [6] | outcome [7] | outcome [8]

c1cc(CN2CCN(CCN3CCOCC3)CC2)cc(-c2cccc(-c3nc4ccccc4[nH]3)c2)c1
inactive: inhibition [2] 29% | inhibition [3] -2% | outcome [5] | outcome [6] | outcome [7] | outcome [8]
active: growth inhibition [1] 100% | growth inhibition [4] 100%

Cc1ccc(O)cc1Nc1ccnc2ccc(-c3cccc(CN(C)C)c3)cc12
active: growth inhibition [1] 99% | growth inhibition [4] 101%
inactive: inhibition [2] -3% | inhibition [3] 1% | outcome [5] | outcome [6] | outcome [7] | outcome [8]

N#Cc1ccc2c(c1)CN(C1CCC(NC(=O)/C=C/c3cc(C(F)(F)F)cc(C(F)(F)F)c3)CC1)CCC2 (stereo not given)
active: growth inhibition [4] 95%
inactive: growth inhibition [1] 4% | inhibition [2] 34% | inhibition [3] -4% | outcome [5] | outcome [6] | outcome [7] | outcome [8]

O=C(Nc1cccc(F)c1)NC1CCN(c2ccnc3cc(Cl)ccc23)C1 (stereo not given)
active: growth inhibition [1] 64% | growth inhibition [4] 101%
inactive: inhibition [2] 13% | inhibition [3] -1% | outcome [5] | outcome [6] | outcome [7] | outcome [8]

CN1CCN(c2ccc(-c3cccc(NC(=O)c4cccc([N+](=O)[O-])c4)c3)nn2)CC1
inactive: growth inhibition [1] 35% | inhibition [2] 21% | inhibition [3] -1% | outcome [5] | outcome [6] | outcome [7] | outcome [8]
active: growth inhibition [4] 99%

Cc1nn(CCOC(=O)NC(NCC2COc3ccccc3O2)C(Cl)(Cl)Cl)cc1[N+](=O)[O-] (stereo not given)
inactive: inhibition [2] -9% | inhibition [3] 2% | outcome [5] | outcome [6] | outcome [7] | outcome [8]
active: growth inhibition [1] 99% | growth inhibition [4] 99%

O=S(=O)(NCCN1CCCC1)c1cccc(-c2ccc(CNCc3ccccc3)cc2)c1
inactive: growth inhibition [1] 41% | inhibition [3] -8% | outcome [5] | outcome [6] | outcome [7] | outcome [8]
active: inhibition [2] 54% | growth inhibition [4] 95%

O=C(O)c1ccc(-c2c[nH]c3ncc(-c4ccc(Cl)cc4)cc23)cc1
inactive: inhibition [2] 39% | inhibition [3] 7% | outcome [5] | outcome [6] | outcome [7] | outcome [8]
active: growth inhibition [1] 99% | growth inhibition [4] 97%

CCCC/C=C(\Cl)c1ccc(O)c2c1C[C@H]1C[C@H]3[C@H](N(C)C)C(=O)C(C(N)=O)=C(O)[C@@]3(O)C(=O)C1=C2O
active: growth inhibition [1] 98% | growth inhibition [4] 90%
inactive: inhibition [2] 16% | inhibition [3] -4% | outcome [5] | outcome [6] | outcome [7] | outcome [8]

O=c1cc(NCCCNCc2cc(Cl)c(Cl)cc2Cl)[nH]c2ccccc12
inactive: growth inhibition [1] 20% | inhibition [2] 7% | inhibition [3] -1% | outcome [5] | outcome [6] | outcome [7] | outcome [8]
active: growth inhibition [4] 93%

CC(C)Sc1nncc(-c2cnnc(SC(C)C)n2)n1
inactive: inhibition [2] -1% | inhibition [3] 2% | outcome [5] | outcome [6] | outcome [7] | outcome [8]
active: growth inhibition [1] 100% | growth inhibition [4] 101%

Cc1ccc(-c2ccc3c(c2)C=C(C(=O)NC2CCN(CCNC(=O)c4cccs4)CC2)CCC3)cc1
active: growth inhibition [4] 90%
inactive: growth inhibition [1] 30% | inhibition [2] 27% | inhibition [3] -1% | outcome [5] | outcome [6] | outcome [7] | outcome [8]

CC(C)CC(C)NC(=O)C1Cc2c([nH]c3ccc(F)cc23)C2(CCN(Cc3ccccc3)CC2)N1 (stereo not given)
inactive: growth inhibition [1] 49% | inhibition [2] 18% | inhibition [3] 7% | outcome [5] | outcome [6] | outcome [7] | outcome [8]
active: growth inhibition [4] 97%

O=C(COc1ccc(C(=O)c2ccccc2)cc1)Nc1nccs1
active: growth inhibition [4] 94%
inactive: growth inhibition [1] 18% | inhibition [2] 0% | inhibition [3] 2% | outcome [5] | outcome [6] | outcome [7] | outcome [8]

O=C(/C=C/c1ccc(Cl)c(Cl)c1)NCCCCCN1CCCN(C(=O)Nc2cccc(Cl)c2)CC1
active: growth inhibition [4] 102%
inactive: growth inhibition [1] 2% | inhibition [2] 11% | inhibition [3] 0% | outcome [5] | outcome [6] | outcome [7] | outcome [8]

CCN1CCN(c2cc(C)c3cc(NC(=O)c4ccc([N+](=O)[O-])c(C)c4)ccc3n2)CC1
active: growth inhibition [4] 92%
inactive: growth inhibition [1] 39% | inhibition [2] 8% | inhibition [3] -2% | outcome [5] | outcome [6] | outcome [7] | outcome [8]

O=C(Nc1cc(Cl)ccc1Cl)N[C@H]1CCN(CCCCCNC(=O)[C@@H]2C[C@H]2c2ccc(Cl)c(Cl)c2)C1
active: growth inhibition [4] 97%
inactive: growth inhibition [1] 1% | inhibition [2] 49% | inhibition [3] 0% | outcome [5] | outcome [6] | outcome [7] | outcome [8]

CN(C)CCOc1ccnc2ccc(NC(=O)Cc3ccc(-c4ccncc4)c4ccccc34)cc12
inactive: inhibition [2] 10% | inhibition [3] -6% | outcome [5] | outcome [6] | outcome [7] | outcome [8]
active: growth inhibition [1] 100% | growth inhibition [4] 100%

Cc1cc(N[C@@H](Cc2ccccc2)C(=O)NC2CCCC2)nc(NCCc2ccc(F)cc2)n1
active: growth inhibition [1] 61% | growth inhibition [4] 100%
inactive: inhibition [2] 21% | inhibition [3] -2% | outcome [5] | outcome [6] | outcome [7] | outcome [8]

CC(=O)Nc1cccc(-c2cn(-c3ccc(OCc4cccc(F)c4)c(Cl)c3)c3ncncc23)c1
inactive: inhibition [2] 7% | inhibition [3] -4% | outcome [5] | outcome [6] | outcome [7] | outcome [8]
active: growth inhibition [1] 66% | growth inhibition [4] 100%

CCCCNCc1ccc(-c2nc(CN(CCCn3ccnc3)C(=O)Nc3ccc(CC)cc3)cs2)cc1
inactive: inhibition [2] 21% | inhibition [3] 6% | outcome [5] | outcome [6] | outcome [7] | outcome [8]
active: growth inhibition [1] 56% | growth inhibition [4] 101%

O=c1cc(NCCCNCc2ccc(Cl)c(Cl)c2)[nH]c2cc(F)cc(F)c12
active: growth inhibition [1] 94% | growth inhibition [4] 102%
inactive: inhibition [2] 11% | inhibition [3] 0% | outcome [5] | outcome [6] | outcome [7] | outcome [8]

O=C(Nc1ccc(OC2CCN(Cc3ccc(F)cc3)C2)cc1)c1cccs1 (stereo not given)
active: growth inhibition [1] 92% | growth inhibition [4] 94%
inactive: inhibition [2] 2% | inhibition [3] 4% | outcome [5] | outcome [6] | outcome [7] | outcome [8]

Cc1cccc2[nH]c(-c3cccc(-c4cccc(NC(=O)c5cncn5C)c4)c3)nc12
active: growth inhibition [1] 91% | growth inhibition [4] 103%
inactive: inhibition [2] -1% | inhibition [3] 0% | outcome [5] | outcome [6] | outcome [7] | outcome [8]

Cc1ccc2nc(C)cc(Nc3ccccc3O)c2c1
active: growth inhibition [4] 96%
inactive: growth inhibition [1] 6% | inhibition [2] 0% | inhibition [3] -3% | outcome [5] | outcome [6] | outcome [7] | outcome [8]

O=C(NC1CCCCN(Cc2ccc3c(c2)OCCO3)C1)c1cc(-c2ccccc2F)cs1 (stereo not given)
active: growth inhibition [4] 92%
inactive: growth inhibition [1] 19% | inhibition [2] 8% | inhibition [3] 1% | outcome [5] | outcome [6] | outcome [7] | outcome [8]

COc1cc(C2CCN(CCCCNC(=O)c3ccc(NC(=O)c4cc(C(F)(F)F)cc(C(F)(F)F)c4)cc3)CC2)ccc1OC(C)C
active: growth inhibition [1] 100% | growth inhibition [4] 100%
inactive: inhibition [2] 21% | inhibition [3] 4% | outcome [5] | outcome [6] | outcome [7] | outcome [8]

COc1c(C2CCN(CCCCNC(=O)c3ccc(-c4ccc(Cl)cc4)cc3)CC2)ccc2c1C(C)(C)CCC2(C)C
inactive: growth inhibition [1] 42% | inhibition [3] 1% | outcome [5] | outcome [6] | outcome [7] | outcome [8]
active: inhibition [2] 94% | growth inhibition [4] 95%

COC(=O)c1cccc(CNCc2cccc(-c3ccc(-c4nc5ccccc5[nH]4)cc3)c2)c1
inactive: inhibition [2] -3% | inhibition [3] 4% | outcome [5] | outcome [6] | outcome [7] | outcome [8]
active: growth inhibition [1] 51% | growth inhibition [4] 99%
